From PubChem BioAssay
Tau fibril FP: qHTS for Inhibitors of Tau Fibril Formation, Fluorescence Polarization. Microtubule-associated protein tau (Homo sapiens), P10636. K18 P301L tau heparin fibrillization, Alexa594 FP, 6 h. Potency, µM (titrated, usually from 57.7 µM), for inactives: at the highest dose activity, negative = inhibition, actives largely listed as inhibitors. 280,000 compounds, 0.39% hits. AID 1468, 2008; also: nearly all actives have a fitted effect of over 55% in size
Target sequence (P10636 561-689 P618L limits assumed): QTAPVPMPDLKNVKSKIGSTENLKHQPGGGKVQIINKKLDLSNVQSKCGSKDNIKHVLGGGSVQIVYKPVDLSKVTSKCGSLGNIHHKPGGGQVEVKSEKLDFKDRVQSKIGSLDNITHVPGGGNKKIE
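FP of Alexa 594-tau after heparin (20 uM) induction. Substrate: human K18 P301L, 15 uM unlabeled, 0.24 uM labeled. Buffer 100 mM sodium acetate pH 7. 6 hr, 37 C.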
Tau ThT inhib: qHTS for Inhibitors of Tau Fibril Formation, Thioflavin T Binding; Potency, µM (titrated, usually from 57.4 µM), for inactives: at the highest dose activity, negative = inhibition, hits mostly inhibitors; recombinant tau K18 P301L, heparin-induced fibrillization, ThT fluorescence; 270,000 compounds, 2.1% hits; also: nearly all actives have a fitted effect of over 55% in size
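Heparin-induced fibrillization of the P301L-mutant K18 repeat-domain fragment of human tau was followed by ThT binding in quantitative high-throughput format.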
HPGD block: qHTS Assay for Inhibitors of HPGD (15-Hydroxyprostaglandin Dehydrogenase). 150,000 compounds, 4.3% hits. 15-hydroxyprostaglandin dehydrogenase [NAD(+)] (Homo sapiens), P15428. Potency, µM, without a hit: top-dose activity change, negative = inhibition, hits mostly inhibitors. purified HPGD, NADH fluorescence kinetic, PGE2 substrate; active = well fitted inhibition curve with a large enough effect, not every such curve was filed as active; inconclusive = small, poorly fitted or top-dose-only effect, or another doubt; inactive = no such curve, though single readings can be large or run the other way
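NADH formation kinetics: reaction with 30 uM PGE2 and 1 mM NAD+ (final), 20 nM enzyme, Tris-HCl pH 8 with Tween 20, after 15 min compound preincubation at room temperature. Fluorescence change, last versus first of five reads.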
ALDH1A1 block: qHTS Assay for Inhibitors of Aldehyde Dehydrogenase 1 (ALDH1A1) | Aldehyde dehydrogenase 1A1 (Homo sapiens), P00352 | Purified ALDH1A1, NADH fluorescence, propionaldehyde substrate | Potency, µM (highest dose often 75.3 µM), for inactives: top-dose activity, negative = inhibition, actives largely listed as inhibitors | 220,000 compounds, 7.3% hits | AID 1030, 2008; active = well fitted inhibition curve with a large enough effect, not every such curve was filed as active; inconclusive = small, poorly fitted or top-dose-only effect, or another doubt; inactive = no such curve, though single readings can be large or run the other way;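 also: plate controls were no enzyme wells and a reference inhibitor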
Target sequence (P00352 whole entry, looked up): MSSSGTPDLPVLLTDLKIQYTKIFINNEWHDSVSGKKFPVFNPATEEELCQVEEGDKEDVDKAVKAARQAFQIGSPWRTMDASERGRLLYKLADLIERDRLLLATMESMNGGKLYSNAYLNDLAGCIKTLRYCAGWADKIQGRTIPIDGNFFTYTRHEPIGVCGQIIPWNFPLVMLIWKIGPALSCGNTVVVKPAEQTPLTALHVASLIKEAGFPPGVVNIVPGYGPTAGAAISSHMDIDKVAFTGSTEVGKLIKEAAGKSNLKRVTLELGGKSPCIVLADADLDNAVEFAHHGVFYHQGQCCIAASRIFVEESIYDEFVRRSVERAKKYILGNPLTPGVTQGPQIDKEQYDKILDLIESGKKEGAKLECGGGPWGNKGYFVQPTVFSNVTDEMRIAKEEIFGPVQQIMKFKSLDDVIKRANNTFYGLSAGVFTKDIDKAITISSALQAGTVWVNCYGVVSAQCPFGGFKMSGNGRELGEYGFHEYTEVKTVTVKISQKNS
NPSR antag: qHTS Assay for Antagonists of the Neuropeptide S Receptor: cAMP Signal Transduction; Potency, µM (highest dose often 38.3 µM), inactives show top-dose activity change, negative = inhibition, actives largely listed as inhibitors; Q6W5P4; CHO-NPSR cells, cAMP TR-FRET, antagonist mode; 220,000 compounds, 1% hits; also: nearly all actives have a fitted effect of over 50% in size
Tau fluor counter: Counterscreen qHTS for Inhibitors of Tau Fibril Formation, Fluorescence Polarization. AID 1463, 2008. Potency, µM (series often up to 57.7 µM), for the others: at the highest dose activity change, negative = decrease. 280,000 compounds, 0.93% hits. tau K18 P301L (four-repeat tau fragment) Alexa594 fluorescence, heparin fibrillization; also: nearly all actives have a fitted effect of over 55% in size
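Human K18 P301L tau (15 uM unlabeled plus 0.24 uM Alexa 594-labeled, final) in 100 mM sodium acetate pH 7 was mixed with compound and 20 uM heparin and incubated 6 hr at 37 C.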
* marks the source's active call; other numbers are inactive results; ? = inconclusive; . = no result shown; [ ] = another dose, or the depositor's remark. Compounds with a hit are over-represented: about 9.5% of the library has one in this group of screens. Unless noted, calls follow the shape of the dose curve; as a rule, active = well fitted curve in the direction sought with a large enough effect; inconclusive = small, poorly fitted or top-dose-only effect, or another doubt; inactive = no such curve, though single readings can be large; an effect the other way counts as inactive or inconclusive. Unless noted, % is scaled to controls: 0 for no effect and ±100 for the full control effect; potency is read from the fitted curve at half-maximal effect.

SMILES | Tau fibril FP | Tau ThT inhib | HPGD block | ALDH1A1 block | NPSR antag | Tau fluor counter
N#Cc1c(Nc2cccc(F)c2)sc(C(=O)c2ccc(Cl)cc2)c1N | ? | 28µM* | . | . | . | ?
Nc1nc(-c2ccccc2)nc2sc3c(c12)CCCC3 | -16% | 1% | ? | ? | -6% | -30%
CCn1c(SCC(=O)N/N=C/C=C\c2ccco2)nc2ccccc21 | -11% | ? | ? | 10µM* | -14% | -9%
O=C(NCc1ccccc1Br)c1cnc2sc(N3CCCCCC3)nn2c1=O | -4% | -12% | . | . | . | -9%
O=S(=O)(NCc1ccccc1)c1ccc(S(=O)(=O)N(Cc2ccccn2)Cc2ccco2)cc1 | 1% | 3% | -7% | 5% | -17%[46.1 µM] | -4%
Cc1cccc(Cn2c(C)c(CNC3CCCCC3)c(C(=O)O)c2C)c1 | 1% | -3% | . | . | . | -4%
Cc1ccc(C(=O)COC(=O)CCC(=O)NC2CCCCC2)cc1[N+](=O)[O-] | 0% | -7% | . | -9% | 9% | -6%
O=C(c1ccc(F)cc1)C1CCN(C(=O)NC2CCCCC2)CC1 | -2% | -3% | -8% | 11µM* | -12%[46.1 µM] | -2%
COc1ccc2cc(CN(CCCN3CCOCC3)Cc3nnnn3C3CCCCC3)c(=O)[nH]c2c1 | -2% | -12% | -3% | 13µM* | ? | -8%
COc1ccc2cc(C(=O)c3ccccc3)c(=O)oc2c1 | -11% | -15% | -12% | 14µM* | -8%[46.1 µM] | -9%
CCOc1ccc(CNC(=O)c2cnc3c(C)cccn3c2=O)cc1 | 5% | -13% | . | . | . | -14%
O=C(O)CCS(=O)(=O)c1nc(-c2cccs2)cc(C(F)(F)F)n1 | -3% | -6% | ? | ? | -6%[46.1 µM] | 5%
CCOC(=O)C1=C(C)NC(=S)NC1c1ccc(-c2cccc(Cl)c2C)o1 (stereo unspecified) | ? | 0% | -11% | 0.89µM* | -26%[46.1 µM] | -8%
Cc1nc2ccccn2c(=O)c1NC(=O)c1ccc(F)c(F)c1 | 3% | 6% | . | . | . | 3%
COC(=O)c1ccc(NC(=S)NNC(=O)CC(C)C)cc1 | 1% | 0% | 28µM* | 0% | 3% | -5%
COc1ccc2c(Sc3ccccc3)c(C(=O)NCCCN3CCCCC3)[nH]c2c1 | -7% | -3% | . | . | . | -8%
COc1ccc(-c2noc(=O)n2CC(=O)N2CCC(Cc3ccccc3)CC2)cc1 | 5% | -1% | . | 25µM* | 16% | -14%
CC(C)(C)OC(=O)NCCCC[C@H](NC(=O)c1nc[nH]c1C(=O)NC(c1ccccc1)c1ccccc1)C(=O)OC(C)(C)C | -11% | -5% | . | 2.8µM* | ? | -16%
CC1CCN(c2nn3c(=O)c(C(=O)NCCc4ccccc4)cnc3s2)CC1 | 4% | -6% | . | . | . | -8%
CCOC(=O)C1C(c2ccc([N+](=O)[O-])cc2)C2C(=O)NN=C2CC1(C)O (stereo unspecified) | 0% | . | . | . | 11% | -3%
Nc1nonc1C(=O)N/N=C/c1cccc([N+](=O)[O-])c1 | 13% | -6% | -10% | -9% | 8% | 10%
Cc1ccc2nc(C)c(C(=O)N/N=C/c3cccs3)n2c1 | -7% | -10% | -11% | ? | -2% | -2%
O=C(NCc1ccc2c(c1)OCO2)c1nn(-c2ccccc2)c(=O)c2ccccc12 | 1% | -15% | -16% | 5.6µM* | -29%[46.1 µM] | -30%
Cc1cc(C)cc(NS(=O)(=O)c2ccc3[nH]cc(C(=O)NCc4ccco4)c(=O)c3c2)c1 | ? | 0% | 0% | ? | -28%[46.1 µM] | ?
C=CCn1c(SCC(=O)c2cc(C)n(CCOC)c2C)nc2sc(C)c(C)c2c1=O | ? | 14% | ? | 25µM* | -12%[46.1 µM] | -1%
SMILES | Tau fibril FP | Tau ThT inhib | HPGD block | ALDH1A1 block | NPSR antag | Tau fluor counter
COc1ccc(/C=C2\C(=O)N(c3c(Cl)cc(Cl)cc3Cl)N=C2NC(=O)c2cccc([N+](=O)[O-])c2)cc1 | ? | ? | 22µM* | ? | -40% | -30%
CCCOC(=O)c1c(N)sc(C(=O)OCC)c1C | 1% | ? | -14% | -2% | 5% | ?
Cc1ccc(S(=O)(=O)C/N=C(/NC(=S)N(c2ccccc2)c2ccccc2)c2ccccc2)cc1 | -9% | ? | 32µM* | 14µM* | 16%[46.1 µM] | -20%
O=c1[nH]c(Cc2ccc(F)cc2)nc2scc(-c3ccc(F)cc3)c12 | -5% | -5% | 22µM* | 32µM* | -23% | 0%
O=C1C=C(N2CCN(c3ccccn3)CC2)C(=O)c2c(O)ccc(O)c21 | . | . | -12% | -10%[13.5 µM] | . | .
N#C/C(=C/c1ccc(-c2ccc(S(N)(=O)=O)cc2)o1)C(=O)Nc1ccccc1 | 3% | ? | ? | 6% | -29% | -18%
CC(C)CSc1n[nH]c(N)n1 | 1% | 0% | . | 8% | 20% | -4%
Cc1oc(-c2ccccc2F)nc1CS(=O)CC(=O)NCc1cccs1 (stereo unspecified) | 2% | ? | -6% | -3% | -7%[46.1 µM] | -14%
COc1ccccc1-n1c(=S)sc2c(=O)n(Cc3ccco3)c(SC)nc21 | -7% | -5% | -28% | 20µM* | ? | -14%
CSc1ccc(CCNC(=O)CCc2c(C)nc3c(-c4ccccc4)c(C)nn3c2C)cc1 | -4% | -8% | . | . | . | -12%
COc1ccc(OC)c(C2CC(=O)N3CN(c4cccc(Cl)c4)CSC3=C2C#N)c1 (stereo unspecified) | ? | 28µM* | -20% | 35µM* | 0%[46.1 µM] | ?
CCOCCCNC(=O)c1ccc(-n2c(-c3ccccc3)cc3c2CCCCC3)cc1 | 20µM* | 13% | . | . | . | ?
CCOC(=O)C1CCCN(C(=O)Cn2ncc3c([nH]c4ccc(C)cc43)c2=O)C1 (stereo unspecified) | -10% | 3% | . | . | . | -4%
CCN(CC)S(=O)(=O)c1ccc(S(=O)(=O)N(Cc2ccccn2)Cc2ccco2)cc1 | 1% | 1% | -10% | 1.8µM* | -19%[46.1 µM] | -3%
CC1CCN(C(=O)CN2CCSc3ccc(S(=O)(=O)N(C)C)cc32)CC1 | 8% | 0% | . | . | . | -8%
O=C(O)c1cc2ccccc2cc1Nc1ccccc1 | 10% | ? | . | . | 35% | -25%
O=C(NC1CCc2ccccc21)C1CCN(S(=O)(=O)c2ccc(Cl)cc2)CC1 (stereo unspecified) | 1% | 7% | -20% | 7% | -23% | -2%
